Laboratory results taken from patent publication US20210230599, “STEM-LOOP COMPOSITIONS AND METHODS FOR INHIBITING INTERLEUKIN-8” (VITRISA THERAPEUTICS, INC., published 2021).

Molecular target: Interleukin-8 (IL8, CXCL8), C-terminal His-tagged (Homo sapiens, UniProt P10145 SEQ:1-72)
Assay: competition; competition TR-FRET; deletion at position 16
Conditions: tags: C-terminal 6xHis (Sino Biological); ssRNA; 2'-F G, 2'-OMe A/C/U, 5' C6NH2, 3' idT
Description: Activity of each of these variants were tested using a time resolved competition TR-FRET assay in which the labeled parent Aptamer 3 was competed with increasing concentrations of unlabeled variants for binding to IL8 (FIG. 14). Briefly, 2-fold dilutions of thermally equilibrated aptamers were made in TR-FRET Buffer (50 mM MOPS, pH 7.4, 125 mM NaCl, 5 mM KCl, 50 μM CHAPS, 0.1 mg/mL BSA, 1 mM CaCl₂, and 1 mM MgCl₂). 5 μL of aptamer or control solution was added to 5 μl mix of 10 nM C-terminal His-tagged-IL8, 60 nM ALEXA FLUOR® 647-labeled Aptamer, and 5 nM anti-His-Eu (Perkin Elmer) in a black wall low volume 384 well plate (Greiner). For control, 5 μl of 1000-fold excess of unlabeled parent aptamer or 5 μl TR-FRET buffer alone was added to the mix of ALEXA FLUOR® 647-labeled aptamer, His-IL8, and anti-His-Eu. The plate was covered with a plate seal and subsequently incubated in the dark for 1 hour at room temperature. The plate was read on a Biotek CYTATION™ 5 plate reader. Samples were excited at 330 nm and fluorescent values were collected at 665 nm. Data analysis was performed by subtracting the background value and plotting as percent inhibition, normalized to baseline in the absence of competitor. […]

| Sequence | binding signal |
| --- | --- |
| UGAUGACGGUAGAUUUGGGUAGAGUGACCGCAUCU | ~5 fold worse than Aptamer 3 |
